High-throughput results as filed in PubChem BioAssay.
The list is not random: actives were taken first. Their share in the collection is about 8.9%.
KB-3-1 cytotox: KB-3-1 parental cell cytotoxicity; KB-3-1 viability, CellTiter-Glo ATP luminescence, 72 h; Potency, µM (titrated, usually from 46.1 µM), hits mostly cytotoxic; actives 1.4% (n = 400,000); note: potency is the fitted concentration of half-maximal effect; % is set by controls: 0 for no effect and ±100 for the full control effect; nearly all actives have a fitted effect of over 60% in size
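KB-3-1 cells, DMEM (no phenol red) + 10% FBS; compound by pin transfer, 72 h, 37 °C. Readout: CellTiter-Glo luminescence after 10 min. Data normalized, curve-fitted.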
KB-V1 MDR tox: KB-V1 MDR subline cytotoxicity; Potency, µM (top dose mostly 46.1 µM), usual class: cytotoxic; KB-V1 MDR cells viability, CellTiter-Glo, 72 h; actives 3.4% (n = 400,000); note: potency is the fitted concentration of half-maximal effect; % is set by controls: 0 for no effect and ±100 for the full control effect; nearly all actives have a fitted effect of over 60% in size
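Potencies derive from concentration-effect curves fitted to normalized luminescence (CellTiter-Glo) of KB-V1 cells treated for 72 h at 37 degrees C in phenol-red-free DMEM containing 10% FBS.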
DRD3 agonist: activates the human D3 dopamine receptor. P35462. D3R DiscoveRx beta-arrestin cells, luminescence, 90 min. max activation, %. actives 0.58% (n = 410,000); in the data active = max activation above about 30%; note: 0% is about no effect
Target sequence (P35462 whole entry, looked up): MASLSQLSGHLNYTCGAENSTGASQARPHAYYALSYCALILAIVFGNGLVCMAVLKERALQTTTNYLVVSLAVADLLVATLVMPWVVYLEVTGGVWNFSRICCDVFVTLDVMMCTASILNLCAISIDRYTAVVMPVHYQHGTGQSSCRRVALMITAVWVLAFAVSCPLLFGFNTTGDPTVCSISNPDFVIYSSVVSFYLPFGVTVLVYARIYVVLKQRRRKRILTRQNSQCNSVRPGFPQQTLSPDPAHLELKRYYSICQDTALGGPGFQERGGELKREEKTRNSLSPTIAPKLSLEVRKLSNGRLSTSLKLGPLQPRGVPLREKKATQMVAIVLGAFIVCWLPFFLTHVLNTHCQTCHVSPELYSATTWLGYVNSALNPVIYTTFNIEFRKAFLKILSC
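Cells at 1500/well, incubated overnight, then treated with pinned compounds (dopamine as control) for 90 min at 37 degrees C. DiscoveRx reagent added for 30 - 60 minutes at room temperature; luminescence read.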
DRD3 antagonist: antagonists of human D3 dopamine receptor. AID 652054. max response, negative = inhibition, %. D3R cells, DiscoveRx beta-arrestin luminescence, antagonist mode; hits give low values. P35462. actives 2.5% (n = 360,000); in the data active = max response below about -50%; inconclusive = no clear call, values can overlap the other calls; note: % is set by controls: 0 for no effect and ±100 for the full control effect
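Cells expressing the human receptor were seeded at 1500 cells/well, incubated overnight at 37 degrees C in 5% CO2, then exposed to library compounds with dopamine controls for 90 minutes at 37 degrees C before luminescent detection.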
MCF10A rerep: inducers of DNA re-replication in MCF 10A breast cells; Potency, µM (series often up to 46.1 µM), for the others: at the top dose activity, positive = re-replication, actives largely listed as activators; MCF 10A DNA re-replication, Hoechst nuclear intensity, 48 h; actives 2.9% (n = 350,000); note: potency is the fitted concentration of half-maximal effect; % of control where 0% means no effect; nearly all actives have a fitted effect of over 50% in size
SW480 rerep: induces DNA re-replication in SW480 colon adenocarcinoma cells | AID 624297 | actives 1.8% (n = 340,000) | SW480 DNA re-replication, Hoechst DNA content imaging, 48 h | Potency, µM (doses to about 46.1 µM), inactives show top-dose re-replication activation, most hits filed as activators; note: potency is the fitted concentration of half-maximal effect; % of control where 0% means no effect; nearly all actives have a fitted effect of over 55% in size
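Image-based read-out: total Hoechst fluorescence of nuclei (405 nm excitation, 500-530 nm emission), with hits raising the fraction of high-intensity nuclei. SW480 colon cells incubated 48 hr with compounds at 37 C.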
An asterisk follows results filed as active; i = inactive; u = inconclusive; x = not tested or not shown; [ ] = remark or other dose. Unless noted, calls come from the whole dose curve; as a rule, active = well fitted curve in the direction sought with a large enough effect; inconclusive = small, poorly fitted or top-dose-only effect, or another doubt; inactive = no such curve, though single readings can be large; an effect the other way counts as inactive or inconclusive.

SMILES	KB-3-1 cytotox	KB-V1 MDR tox	DRD3 agonist	DRD3 antagonist	MCF10A rerep	SW480 rerep
C[S+](C)CCC(N)C(=O)O (stereo not drawn)	x	x	1.3	x	x	x
O=c1cc(-c2ccc(Cl)cc2)[nH]c2ccccc12	u	i	-3.4	-3.6	14.6µM*	u
O=C(NC(c1ccco1)c1cc(Cl)c2cccnc2c1O)c1cccs1 (stereo not drawn)	i	u	x	x	x	x
Cc1cccc(-c2noc(CCCC(=O)N3CCOCC3)n2)c1	i	20.6µM*	9.9	32.2	3.2%	-7.8%
O=C(NCc1ccco1)Nc1nnc([C@H]2C[C@H](O)[C@@H](CO)O2)s1	i	i	2.5	u	x	x
S=C(NN=C1C2CC3CC(C2)CC1C3)Nc1ccccc1	i	i	0.6	-65.9*	14.2%	16.8%
CCCCNc1c(-c2ccc(OC)c(SC(C)CC)c2)nc2ccc(Cl)cn12 (stereo not drawn)	i	i	3.0	48.2	20.6µM*	11.3%
Nc1nnn(-c2ccccc2)c1-c1ccccc1	i	i	11.1	7.3	-0.8%	14.6µM*
Cc1cc2[nH]c3ccccc3c2c(C)n1	u	16.4µM*	1.4	14.3	u	8.7%
Cc1ccc(C(c2nnnn2C2CCCC2)N2CCc3ccccc32)cc1 (stereo not drawn)	i	20.6µM*	4.6	-4.3	u	-8.3%
CCOC(=O)[C@H](CCc1ccccc1)N[C@@H](C)C(=O)N(CC(=O)O)C1Cc2ccccc2C1	x	x	-28.9	x	x	x
CCN=C1S/C(=C/c2ccc(-c3ccc(F)cc3)o2)C(=O)N1CC	i	i	15.9	18.3	8.2µM*	u
COc1ccccc1N1CCN(S(=O)(=O)CCNC(=O)c2cc(OC)c(OC)c(OC)c2)CC1	6.51µM*	i	1.5	13.0	u	u
CC1CN(C(=O)/C=C/c2ccc([N+](=O)[O-])s2)CC(C)O1 (stereo not drawn)	u	8.2µM*	0.6	-8.4	u	8.2µM*
CC1(C)COC(c2cc([N+](=O)[O-])ccc2Cl)=N1	i	i	5.8	7.4	-0.6%	-9.9%
CCCN=C1N(C)C[C@@H]2[C@@H]3C(=O)N(C)C(=O)[C@@H]3[C@](Cc3ccccc3)(C(=O)OC)N12	i	i	0.1	10.1	26.9%	-43.3%[9.22 µM]
O=C(CN1C=NS(=O)(=O)c2ccccc21)Nc1ccc(F)cc1	i	u	-4.5	x	x	x
CC1CCCN(c2ccc(C(=O)NCc3ccccc3)cn2)C1 (stereo not drawn)	i	i	-13.1	-26.7	u	u
CCCC(=O)Nc1nnc(SCc2cc(=O)c3cc(C)ccc3[nH]2)s1	i	i	-12.6	x	x	x
COc1ccccc1N1CCN(C(=O)CN(CCc2ccccc2)S(C)(=O)=O)CC1	i	9.2µM*	0.0	2.7	-3.0%	-5.7%
COc1ccc2nc(SCCOC(=O)Nc3ccc(Cl)cc3)nc(C)c2c1	u	14.6µM*	0.5	12.3	u	-104.7%
O=C(/C=C/c1ccc(O)cc1)c1ccc(NC2=C(N3CCCCC3)C(=O)c3ccccc3C2=O)cc1	2.06µM*	u	-2.4	-18.7	6.51µM*	u
Cc1ccc(Nc2nc(N)nc(CN3CCN(Cc4ccc5c(c4)OCO5)CC3)n2)cc1Cl	20.6µM*	u	-8.4	u	u	15.5%
CCCc1cnc2c(c1SCC(=O)Nc1ccccc1F)c(=O)n(C)c(=O)n2C	i	i	1.2	x	x	x
C[C@H](CO)N1C[C@H](C)[C@H](CN(C)C(=O)Cc2ccncc2)Oc2ncc(Br)cc2C1=O	i	i	7.8	16.6	x	x
COc1ccccc1OCCn1c(=S)[nH]c2ccccc21	u	23.1µM*	0.5	23.8	u	u
